Assay [1] has as its target human Dopamine Transporter (DAT), SLC6A3 (gene 6531) (UniProt Q01959). The assay can be described thus: NVS_TR_hDAT: NovaScreen (NVS) Transporter Assay for human Dopamine Transporter (DAT) (AID 2283374).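 Also: activity means loss of bound radioligand signal relative to DMSO.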 Put shortly:
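Extracted human SLC6A3 protein incubated 1 h with radioligand and test chemical; bound fraction separated on filters and counted. Single 25 uM duplicate screen preceded concentration-response follow-up; positive and negative controls on every plate.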

The target of assay [2] is human Norepinephrine Transporter (NET), SLC6A2 (gene 6530) (UniProt P23975). Description: NVS_TR_hNET: NovaScreen (NVS) Transporter Assay for human Norepinephrine Transporter (NET) (AID 2283377).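 Also: cell-free membrane protein extracted from CHO cells expressing human NET.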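 As to AC50: displacement of radioligand from human NET seen as loss of scintillation signal.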 Put shortly: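 In this cell-free binding screen, chemicals at 25 uM (duplicate) compete with a radioligand for CHO-derived human NET over 1 hour, with filter-based radiodetection.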

For assay [3], the target named is Agonist Androgen Response Element (ARE), AR (gene 367) (UniProt P10275). Description: OT_AR_ARELUC_AG_1440: Odyssey Thera (OT) 24-hour CHO-K1 Luciferase Assay for Agonist Androgen Response Element (ARE) (AID 2283379). Put shortly:
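Luminescence increase above DMSO, read after a 24 h compound treatment of CHO-K1 cells expressing an androgen response element luciferase reporter, gives the single primary endpoint; concentration-response fitting used the positive direction.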

Assay [4] addresses Estrogen receptor beta (Homo sapiens) (UniProt Q92731). Description: OT_ER_ERbERb_1440: Odyssey Thera (OT) 24-hour HEK293T Protein-Complementation Assay for Estrogen Receptor-beta/-beta Homodimer (AID 2283380).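 Also: fluorescence gain from ER beta LBD homodimer complementation read by laser scanning cytometry; scored as signal increase over DMSO baseline for both agonists and antagonists.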 In outline:
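HEK293T cells stably expressing human ER-beta LBD (aa 310-547) PCA homodimer pair, dosed 24 h; formaldehyde-fixed, Draq5-stained. Readout: increase in nuclear (agonist) or nuclear plus cytoplasmic (antagonist) fluorescence intensity versus DMSO, gain-of-signal fitting.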

In assay [5] the target is Estrogen receptor (Homo sapiens) (UniProt P03372). Description: OT_ERa_GFPERaERE_0480: Odyssey Thera (OT) 8-hour HeLa Transcription Induction Assay for Estrogen Receptor (AID 2283381; active = hit-call score of the fitted dose curve at least 0.9, where 1 is the maximum; inactive = score below 0.9). Put shortly: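 Human cervical HeLa cells were treated for 8 hours, after which ERE-driven GFP induction was measured by fluorescence microscopy; increases over DMSO baseline defined activity.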

Assay [6] deals with Bile acid receptor (Homo sapiens) (UniProt Q96RI1). The assay can be described thus: OT_FXR_FXRSRC1_0480: Odyssey Thera (OT) 8-hour HEK293T Protein-Complementation Assay for Farnesoid X receptor/SRC-1 Co-activator (AID 2283383). In outline: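 PCA, HEK293T, 8 h compound exposure; FXR–SRC-1 binding reconstitutes split reporter; fluorescence intensity; positive-direction fit vs DMSO.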

For assay [7] the target is unchanged. Description: OT_FXR_FXRSRC1_1440: Odyssey Thera (OT) 24-hour HEK293T Protein-Complementation Assay for Farnesoid X receptor/SRC-1 Co-activator (AID 2283384). In outline:
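Measures ligand-driven FXR–SRC-1 co-activator recruitment in HEK293T via fragment complementation, fluorescence intensity at 24 h. DMSO served as negative control and baseline for gain-of-signal fitting.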

In assay [8] the target is Peroxisome proliferator-activated receptor gamma (Homo sapiens) (UniProt P37231). Description: OT_PPARg_PPARgSRC1_0480: Odyssey Thera (OT) 8-hour Protein-Complementation Assay for Peroxisome Proliferator-activated Receptor Gamma / SRC-1 Co-activator (AID 2283387). In outline: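 Split-YFP (IFP1/IFP2) PPARg/SRC-1 reporter, HEK293T, 37 °C, 5% CO2; 8 h compound; formaldehyde fix + Draq5; high-content imaging, N/C ratio, ≥350 cells/image, positive direction vs DMSO.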

Assay [9] can be described thus: CEETOX_H295R_11DCORT: CeeTox H295R High-throughput Steroidogenesis Assay for 11-Deoxycortisol (11DCORT) (AID 2283432; active = hit-call score of the fitted dose curve at least 0.9, where 1 is the maximum; inactive = score below 0.9;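 as to AC50: human adrenal H295R cells prestimulated with 10 µM forskolin for 48 h; 11-deoxycortisol secreted into the medium measured by LC-MS/MS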). Conditions: actives raise or lower the signal. In outline:
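Steroidogenesis in human H295R cells: 48 h chemical exposure after forskolin priming, 11-deoxycortisol measured by LC-MS/MS.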

Assay [10] can be described thus: CEETOX_H295R_OHPREG: CeeTox H295R High-throughput Steroidogenesis Assay for OH-Pregnenolone (OHPREG) (AID 2283434; active = hit-call score of the fitted dose curve at least 0.9, where 1 is the maximum; inactive = score below 0.9). Conditions: actives raise or lower the signal. Put shortly:
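Readout: HPLC-MS/MS of 17alpha-hydroxypregnenolone in medium after 48 h chemical exposure of H295R cells pretreated with forskolin. Values fitted bidirectionally relative to DMSO; chemicals reducing viability to 20–70% were retested after 10-fold dilution.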

Assay [11] is described as follows: CEETOX_H295R_OHPROG: CeeTox H295R High-throughput Steroidogenesis Assay for OH-Progesterone (OHPROG) (AID 2283435; active = hit-call score of the fitted dose curve at least 0.9, where 1 is the maximum; inactive = score below 0.9;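 as to AC50: human adrenal H295R cells primed 48 h with 10 µM forskolin; 17alpha-hydroxyprogesterone secreted into medium measured by HPLC-MS/MS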). To be noted: actives raise or lower the signal. Put shortly:
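Steps: seed H295R cells and adhere overnight; stimulate with 10 uM forskolin for 48 h; replace with chemical-containing medium (0.1% DMSO) for 48 h; extract medium with MTBE; quantify 17alpha-hydroxyprogesterone by reverse-phase C18 HPLC-MS/MS against a 7-point curve.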

A short description of assay [12]: CEETOX_H295R_ANDR: CeeTox H295R High-throughput Steroidogenesis Assay for Androstenedione (ANDR) (AID 2283436; active = hit-call score of the fitted dose curve at least 0.9, where 1 is the maximum; inactive = score below 0.9;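 also: human H295R adrenal cells exposed for 48 h with androstenedione measured in medium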). Conditions: actives raise or lower the signal. Put shortly: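 Steroidogenesis in H295R adrenal cells after 48 h dosing; androstenedione quantified by LC-MS/MS, with DMSO as negative control and baseline for bidirectional curve fitting.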
The target in assay [13] is Estrogen receptor (Homo sapiens) (UniProt P03372). The assay can be described thus: OT_ERa_GFPERaERE_0120: Odyssey Thera (OT) 2-hour HeLa Transcription Induction Assay for Estrogen Receptor (AID 2283382). Put shortly:
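Cells (human cervical HeLa) receive compound, incubate 2 hours, then are imaged for fluorescent reporter induction. Images are quantified by high content analysis, and activity is fitted as gain of signal against DMSO.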

Assay [14] has as its target Retinoic acid receptor RXR-alpha (Homo sapiens) (UniProt P19793). The assay can be described thus: OT_NURR1_NURR1RXRa_1440: Odyssey Thera (OT) 24-hour HEK293T Protein Complementation Assay for Nurr1/retinoid X receptor (RXR) (AID 2283386). Put shortly: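 Steps: fragment-tagged Nurr1 and RXRα expressed in HEK293T; compounds added; after 24 h, complemented reporter quantified by fluorescence intensity; signal increase over DMSO fitted as the single endpoint.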

The target of assay [15] is mouse Estrogen Receptor alpha (Era), Esr1 (gene 13982) (UniProt P19785). Description: NVS_NR_mERa: NovaScreen (NVS) Nuclear Receptor Binding Assay for mouse Estrogen Receptor alpha (Era) (AID 2283378).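 Also: hit means loss of bound radioligand signal relative to DMSO.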 Put shortly: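 Cell-free radioligand binding with extracted mouse Era protein; competitive displacement of radiolabelled ligand, read by filter-based scintillation counting 18 hours after dosing. Loss of signal versus DMSO baseline taken as binding; single screening concentration 25 uM, actives followed in concentration series.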

The target in assay [16] is Retinoic acid receptor RXR-alpha (Homo sapiens) (UniProt P19793). The assay can be described thus: OT_NURR1_NURR1RXRa_0480: Odyssey Thera (OT) 8-hour HEK293T Protein Complementation Assay for Nurr1/retinoid X receptor (RXR) (AID 2283385). Put shortly:
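Interaction of bait and prey reconstitutes a functional reporter, whose fluorescence was measured in HEK293T cells dosed with compound for 8 hours. Signal gain relative to DMSO defined the single endpoint.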

For assay [17], the target named is Peroxisome proliferator-activated receptor gamma (Homo sapiens) (UniProt P37231). Description: OT_PPARg_PPARgSRC1_1440: Odyssey Thera (OT) 24-hour Protein-Complementation Assay for Peroxisome Proliferator-activated Receptor Gamma/ SRC-1 Co-activator (AID 2283388). In outline: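 HEK293T cells transiently transfected with PPARg and SRC-1 fused via (Gly4Ser)2 linker to split Venus YFP fragments (IFP1/IFP2) were dosed 24 h; fixed, Draq5-stained, imaged at 488/635 nm; nuclear/cytoplasmic fluorescence ratio scored versus DMSO baseline, gain-of-signal.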

The target in assay [18] is rat Serotonin Transporter (SERT), Slc6a4 (gene 25553) (UniProt P31652). The assay can be described thus: NVS_TR_rSERT: NovaScreen (NVS) Transporter Assay for rat Serotonin Transporter (SERT) (AID 2283375). Put shortly: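 Rat forebrain membranes were incubated with test chemical for 1 hour; radioligand binding to SERT was measured by filter-based scintillation counting. Primary screen ran in duplicate at 25 uM, with actives followed up in concentration series; DMSO served as negative control.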

Among the data in PubChem BioAssay (EPA / NIEHS) are AC50 and outcome values, retold here.

Where “and” joins values, the source holds several entries; their conditions need not be identical. Equal values may be shown once. Records with an inconclusive call do not appear. Where a structure was tested more than once in an assay, its records may differ in their call. Calls of active or inactive are those of the source. The calls were made as follows, unless noted: active = hit-call score of the fitted dose curve at least 0.9, where 1 is the maximum; inconclusive = response in the unintended direction; inactive = score below 0.9.

Sequence of mouse Estrogen Receptor alpha (Era), Esr1 (gene 13982) (P19785 whole entry, looked up): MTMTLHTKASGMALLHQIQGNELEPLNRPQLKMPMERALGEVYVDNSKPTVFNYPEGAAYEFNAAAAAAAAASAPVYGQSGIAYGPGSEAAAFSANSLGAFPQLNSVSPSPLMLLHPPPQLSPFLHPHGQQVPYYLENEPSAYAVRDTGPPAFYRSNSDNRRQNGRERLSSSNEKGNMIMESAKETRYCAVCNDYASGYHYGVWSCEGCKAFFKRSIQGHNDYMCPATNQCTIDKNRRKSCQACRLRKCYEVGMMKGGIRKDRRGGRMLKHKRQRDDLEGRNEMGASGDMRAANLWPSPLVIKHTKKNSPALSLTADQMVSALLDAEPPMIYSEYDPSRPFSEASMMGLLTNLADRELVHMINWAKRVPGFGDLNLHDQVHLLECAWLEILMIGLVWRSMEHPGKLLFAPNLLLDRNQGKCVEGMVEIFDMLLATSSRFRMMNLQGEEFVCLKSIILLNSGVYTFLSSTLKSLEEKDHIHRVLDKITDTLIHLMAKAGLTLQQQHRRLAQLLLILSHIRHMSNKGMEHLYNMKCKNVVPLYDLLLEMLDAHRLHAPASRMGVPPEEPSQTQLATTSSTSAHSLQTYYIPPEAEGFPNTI
Sequence of Estrogen receptor beta (Homo sapiens) (Q92731 whole entry, looked up, the tested form may be a part): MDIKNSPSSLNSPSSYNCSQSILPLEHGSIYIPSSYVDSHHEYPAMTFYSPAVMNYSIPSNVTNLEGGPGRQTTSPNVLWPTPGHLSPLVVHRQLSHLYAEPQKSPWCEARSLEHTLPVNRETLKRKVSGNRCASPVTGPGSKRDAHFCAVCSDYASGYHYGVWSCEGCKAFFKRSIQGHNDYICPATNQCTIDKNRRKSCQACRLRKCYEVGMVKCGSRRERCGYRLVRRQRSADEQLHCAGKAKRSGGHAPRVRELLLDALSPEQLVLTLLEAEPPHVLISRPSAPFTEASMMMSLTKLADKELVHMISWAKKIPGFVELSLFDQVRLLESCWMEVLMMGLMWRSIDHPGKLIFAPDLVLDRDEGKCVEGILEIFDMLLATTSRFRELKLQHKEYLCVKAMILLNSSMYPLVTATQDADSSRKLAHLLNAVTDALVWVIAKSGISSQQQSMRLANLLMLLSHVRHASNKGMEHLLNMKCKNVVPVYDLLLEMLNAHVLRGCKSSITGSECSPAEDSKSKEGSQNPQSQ
Sequence of Bile acid receptor (Homo sapiens) (Q96RI1 whole entry, looked up): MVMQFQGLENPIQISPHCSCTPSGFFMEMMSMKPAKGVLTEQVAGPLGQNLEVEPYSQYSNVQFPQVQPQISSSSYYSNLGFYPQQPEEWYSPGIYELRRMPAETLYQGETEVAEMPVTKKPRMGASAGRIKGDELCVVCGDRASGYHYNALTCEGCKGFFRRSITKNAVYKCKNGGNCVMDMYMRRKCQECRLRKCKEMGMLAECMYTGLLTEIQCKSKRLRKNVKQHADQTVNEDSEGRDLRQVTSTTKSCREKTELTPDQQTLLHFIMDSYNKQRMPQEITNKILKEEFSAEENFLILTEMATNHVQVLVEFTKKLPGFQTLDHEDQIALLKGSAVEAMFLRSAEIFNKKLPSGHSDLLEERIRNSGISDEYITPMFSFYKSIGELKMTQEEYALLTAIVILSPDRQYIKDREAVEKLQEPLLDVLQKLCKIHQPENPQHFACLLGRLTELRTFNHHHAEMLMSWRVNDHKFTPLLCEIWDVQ
Sequence of Retinoic acid receptor RXR-alpha (Homo sapiens) (P19793 whole entry, looked up, the tested form may be a part): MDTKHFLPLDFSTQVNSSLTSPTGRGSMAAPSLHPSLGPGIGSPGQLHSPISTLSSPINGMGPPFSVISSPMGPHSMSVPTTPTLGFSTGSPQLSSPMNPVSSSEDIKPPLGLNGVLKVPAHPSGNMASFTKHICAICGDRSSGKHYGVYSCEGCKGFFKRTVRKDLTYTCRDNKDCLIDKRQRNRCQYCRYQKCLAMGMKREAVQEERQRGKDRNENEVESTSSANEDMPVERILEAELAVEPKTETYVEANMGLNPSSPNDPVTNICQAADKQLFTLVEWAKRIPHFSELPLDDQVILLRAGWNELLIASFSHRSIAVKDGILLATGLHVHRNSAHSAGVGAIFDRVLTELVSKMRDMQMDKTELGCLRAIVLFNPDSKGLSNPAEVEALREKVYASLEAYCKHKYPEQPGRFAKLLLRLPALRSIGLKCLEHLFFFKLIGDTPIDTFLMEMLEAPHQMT
Sequence of human Dopamine Transporter (DAT), SLC6A3 (gene 6531) (Q01959 whole entry, looked up): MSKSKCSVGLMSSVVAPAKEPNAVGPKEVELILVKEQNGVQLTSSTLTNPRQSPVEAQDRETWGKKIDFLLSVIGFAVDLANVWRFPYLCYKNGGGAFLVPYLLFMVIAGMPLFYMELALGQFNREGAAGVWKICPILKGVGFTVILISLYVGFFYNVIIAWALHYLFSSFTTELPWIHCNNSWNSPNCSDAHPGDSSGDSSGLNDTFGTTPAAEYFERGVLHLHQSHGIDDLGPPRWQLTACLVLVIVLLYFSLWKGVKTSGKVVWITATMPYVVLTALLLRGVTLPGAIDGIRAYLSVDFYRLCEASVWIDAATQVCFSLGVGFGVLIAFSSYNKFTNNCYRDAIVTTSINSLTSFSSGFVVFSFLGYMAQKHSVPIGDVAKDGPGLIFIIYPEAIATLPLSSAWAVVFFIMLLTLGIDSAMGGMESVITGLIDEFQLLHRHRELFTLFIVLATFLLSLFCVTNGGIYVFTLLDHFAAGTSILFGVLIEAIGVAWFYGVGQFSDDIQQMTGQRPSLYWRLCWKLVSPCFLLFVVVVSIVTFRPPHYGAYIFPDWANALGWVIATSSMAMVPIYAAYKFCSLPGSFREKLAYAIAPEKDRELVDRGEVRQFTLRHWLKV
Sequence of human Norepinephrine Transporter (NET), SLC6A2 (gene 6530) (P23975 whole entry, looked up): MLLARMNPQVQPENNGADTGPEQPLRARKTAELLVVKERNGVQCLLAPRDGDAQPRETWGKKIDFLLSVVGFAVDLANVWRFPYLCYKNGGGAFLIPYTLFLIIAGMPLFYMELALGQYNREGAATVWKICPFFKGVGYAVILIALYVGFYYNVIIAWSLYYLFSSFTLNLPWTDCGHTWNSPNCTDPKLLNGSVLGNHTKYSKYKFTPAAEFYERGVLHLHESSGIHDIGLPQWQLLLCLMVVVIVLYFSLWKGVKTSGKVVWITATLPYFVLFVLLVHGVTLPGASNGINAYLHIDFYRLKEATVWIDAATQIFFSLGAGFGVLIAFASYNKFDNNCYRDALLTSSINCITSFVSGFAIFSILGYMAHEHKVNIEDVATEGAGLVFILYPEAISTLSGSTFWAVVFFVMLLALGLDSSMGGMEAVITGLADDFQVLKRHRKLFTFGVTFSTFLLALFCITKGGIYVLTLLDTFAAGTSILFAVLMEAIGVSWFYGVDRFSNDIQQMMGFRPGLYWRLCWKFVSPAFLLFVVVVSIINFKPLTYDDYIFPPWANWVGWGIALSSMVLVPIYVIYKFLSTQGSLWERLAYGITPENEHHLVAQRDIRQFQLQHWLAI
Sequence of Peroxisome proliferator-activated receptor gamma (Homo sapiens) (P37231 whole entry, looked up, the tested form may be a part): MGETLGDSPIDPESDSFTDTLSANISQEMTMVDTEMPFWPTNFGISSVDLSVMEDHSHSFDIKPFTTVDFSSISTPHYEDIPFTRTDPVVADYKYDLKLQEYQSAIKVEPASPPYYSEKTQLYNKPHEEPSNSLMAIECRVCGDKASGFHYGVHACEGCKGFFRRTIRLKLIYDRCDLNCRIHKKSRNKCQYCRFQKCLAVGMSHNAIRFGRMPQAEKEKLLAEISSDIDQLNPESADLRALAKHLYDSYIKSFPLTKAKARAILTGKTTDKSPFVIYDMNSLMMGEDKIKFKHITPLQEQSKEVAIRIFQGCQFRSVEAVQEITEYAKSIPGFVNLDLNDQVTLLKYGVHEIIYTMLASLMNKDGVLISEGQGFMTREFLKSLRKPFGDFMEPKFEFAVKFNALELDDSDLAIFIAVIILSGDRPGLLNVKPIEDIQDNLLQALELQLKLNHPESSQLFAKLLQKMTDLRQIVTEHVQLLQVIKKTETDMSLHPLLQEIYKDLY
Sequence of Agonist Androgen Response Element (ARE), AR (gene 367) (P10275 whole entry, looked up): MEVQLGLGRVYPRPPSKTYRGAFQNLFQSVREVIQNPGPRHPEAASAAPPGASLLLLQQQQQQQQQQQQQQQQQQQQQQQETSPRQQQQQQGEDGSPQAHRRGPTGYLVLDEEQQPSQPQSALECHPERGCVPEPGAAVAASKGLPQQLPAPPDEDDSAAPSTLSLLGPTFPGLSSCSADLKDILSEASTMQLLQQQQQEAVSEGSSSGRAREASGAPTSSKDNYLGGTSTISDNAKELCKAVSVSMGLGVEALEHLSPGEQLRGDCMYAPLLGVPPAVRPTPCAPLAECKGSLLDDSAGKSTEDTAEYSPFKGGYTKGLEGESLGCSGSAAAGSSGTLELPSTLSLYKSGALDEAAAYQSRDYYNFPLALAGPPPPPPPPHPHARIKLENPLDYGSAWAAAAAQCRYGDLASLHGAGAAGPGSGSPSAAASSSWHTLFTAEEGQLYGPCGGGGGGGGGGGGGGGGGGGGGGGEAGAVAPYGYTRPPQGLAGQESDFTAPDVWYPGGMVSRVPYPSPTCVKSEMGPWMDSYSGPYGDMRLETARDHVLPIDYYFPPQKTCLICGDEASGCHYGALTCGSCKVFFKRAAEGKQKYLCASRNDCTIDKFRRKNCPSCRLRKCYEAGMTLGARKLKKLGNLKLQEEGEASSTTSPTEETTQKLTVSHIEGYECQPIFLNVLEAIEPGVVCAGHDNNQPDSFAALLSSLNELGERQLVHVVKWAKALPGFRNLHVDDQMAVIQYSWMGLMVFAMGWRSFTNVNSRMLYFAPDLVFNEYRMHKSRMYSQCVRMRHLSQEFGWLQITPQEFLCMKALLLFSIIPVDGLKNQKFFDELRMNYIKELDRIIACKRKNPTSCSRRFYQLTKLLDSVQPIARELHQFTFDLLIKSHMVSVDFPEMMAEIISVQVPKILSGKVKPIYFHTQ

Usually AC50 stands for the concentration giving half of the maximal activity seen. `CCN(CC)C(=S)SSC(=S)N(CC)CC`: the AC50 in [1] was 10.4 µM (active); in [2], 0.344 µM (active); in [5] it was 92.5 µM (active). Further, the call in [3], in [4], in [6], in assay [7], in [8] and in assay [9] was inactive. Further, the outcome in [10], in assay [11] and in assay [12] was inactive.
As to `Cc1nc(-c2ccccn2)ncc1C(=O)Nn1cc(C)c2cc(F)ccc21`, the result in assay [3], in assay [4], in assay [5], in assay [13], in assay [7] and in assay [14] was inactive. Moreover, the call in assay [8] was inactive.
In the case of `CCCCC(CC)C(=O)OCCOCCOCCOC(=O)C(CC)CCCC` (centres undefined), the molecule was classed as inactive in assay [1], in [2], in [15], in assay [3], in [4] and in assay [5]. The result in [16], in [14], in assay [8], in assay [17], in [9] and in [10] was inactive. Further, the molecule was called inactive in [11] and in [12].
On to `CC(C)C(=O)Nc1ccc([N+](=O)[O-])c(C(F)(F)F)c1`, for which the call in assay [15], in assay [4], in assay [5], in [13], in [6] and in assay [16] was inactive. In addition, in assay [8], the molecule was classed as inactive.
As to `CCCOc1ccc(S(=O)(=O)N2CCN(CC)CC2)cc1-c1nc2c(CC)n(Cc3ccccn3)nc2c(=O)[nH]1`, the AC50 in assay [1] was 25 µM (active). For the same molecule, the outcome in [18], in assay [4], in assay [5], in assay [13], in assay [6] and in [7] was inactive. The molecule was called inactive in assay [16], in assay [8], in assay [17], in assay [9], in assay [10] and in assay [11].
Regarding `CNC(C)=O`, the molecule was classed as inactive in [2], in assay [4], in assay [5], in assay [16], in assay [14] and in assay [8].
Regarding `CCc1ccc(O)c(C(C)(C)C)c1`, the result in [15], in [4], in [5], in assay [13] and in assay [8] was inactive.
Regarding `COc1cc(C(C)C)c2c(c1)S(=O)(=O)N(COc1cc(=O)n3cccc(OCCN4CCCCC4)c3n1)C2=O`, the AC50 was 2.87 µM (active) in assay [1]; 4.47 µM (active) in assay [2]; 23.2 µM (active) in assay [5]; 19.3 µM (active) in assay [7]; 3.02 µM (active) and 4 µM (active) in assay [16]; 2.9 µM (active) in [14]. Moreover, the molecule was classed as inactive in [3], in [6], in assay [14] and in [8].
Take `O=S(=O)(O)c1ccc(N=Nc2c(O)ccc3cc(S(=O)(=O)O)ccc23)cc1`: the outcome in assay [18], in [5], in assay [13], in [7], in assay [16] and in [14] was inactive.
As to `Cc1nccn1-c1ccc(Sc2cccc(C3(C(N)=O)CCOCC3)c2)cc1`, the AC50 is 6.99 µM (active) in assay [1]; 31.9 µM (active) in [4]; 17.4 µM (active) in [5]; 4.07 µM (active) in assay [6]; 9.64 µM (active) in assay [7]; 50 µM (active) in assay [14]. Moreover, the result in [13], in assay [16], in [14] and in assay [8] was inactive.
Turning to `C=CCc1cc(S(=O)(=O)c2ccc(O)c(CC=C)c2)ccc1O`, the AC50 in assay [1] is 7.48 µM (active); in assay [2], 6.96 µM (active); in assay [15] it was 14.6 µM (active); in assay [9], 6.4 µM (active); in assay [10] it was 12.4 µM (active); in assay [11] it was 0.165 µM (active). In addition, the molecule was called inactive in assay [4], in assay [5], in assay [13], in assay [8] and in assay [12].
`C[C@]12C=CC(=O)C=C1CC[C@H]1[C@@H]3C[C@@H](O)[C@](O)(C(=O)CO)[C@@]3(C)C[C@H](O)[C@@]12F`: the outcome in assay [15], in assay [5], in [13], in assay [16], in assay [14] and in assay [8] was inactive. Moreover, the molecule was classed as inactive in assay [17], in assay [9], in assay [10] and in assay [11].
Consider `c1ccc2c(c1)-c1cccc3c1c-2cc1ccccc13`, for which the call in assay [15], in assay [4], in assay [5], in assay [16], in assay [14] and in [8] was inactive. In addition, in assay [17], the molecule was classed as inactive. For the same molecule, the AC50 in assay [14] is 11.2 µM (active); in [9], 2.55 µM (active); in assay [10], 2 µM (active); in assay [11], 3.71 µM (active).
As to `OC(CCl)CCl`, the molecule was called inactive in assay [1], in [4], in [5], in assay [13], in assay [16] and in [14]. In [8], the molecule was called inactive.
